# Compounds with a hit are over-represented: about 1.9% of the library has one in this group of screens.
# INS-1E GSIS act: GLuc luminescence reporter in INS-1E cells, primary screen for activators of glucose-dependent secretion of insulin; 0.61% of 370,000 active; activation, % at 16.6 µM; AID 743287, 2014; INS-1E GLuc reporter insulin secretion, 2-3 h;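 active = lowest replicate activation of at least 40%, so every replicate reaches that level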;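 also: 0% = median of neutral control wells and 100% = median of IBMX positive control wells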
# dFosB act-1: activators of delta FosB homodimer, primary screen, biochemical, fluorescence polarization, TAMRA-CDK5 oligo, single point; 0.99% of 340,000 active; Protein FosB (Mus musculus), P13346; AID 493131, 2011; purified delta FosB; percent of positive-control signal above neutral wells; activation, % at 25 µM;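 active = mean activation above about 17%, with every replicate also reaching it, limit read from the data, passing the limit was not always enough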
# Target sequence (P13346 whole entry, looked up): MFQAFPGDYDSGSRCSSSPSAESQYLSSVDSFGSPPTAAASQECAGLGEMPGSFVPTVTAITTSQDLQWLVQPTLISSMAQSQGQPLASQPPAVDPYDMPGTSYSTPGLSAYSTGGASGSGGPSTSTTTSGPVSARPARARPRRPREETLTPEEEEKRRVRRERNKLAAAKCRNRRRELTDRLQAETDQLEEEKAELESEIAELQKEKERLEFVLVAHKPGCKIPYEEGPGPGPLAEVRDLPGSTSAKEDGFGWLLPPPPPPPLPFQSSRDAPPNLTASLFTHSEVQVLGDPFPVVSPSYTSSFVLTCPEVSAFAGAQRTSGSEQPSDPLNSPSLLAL
# Vif inh: HIV Vif self-association inhibitors, primary screen, imaging, HEK293T, single point; HEK293T cells, Vif self-association by quenched fluorescence, 24 h; inhibition, % at 7.49 µM; 0.35% of 340,000 active; in the data active = inhibition above about 50%, passing the limit was not always enough
# Neddylation inh: inhibitors of cullin neddylation, primary screen, biochemical, TR-FRET, uHTS, NAE and Ubc12 | NEDD8-conjugating enzyme Ubc12 (Homo sapiens) + NEDD8-activating enzyme E1 regulatory … | inhibition, % at 25 µM | 0.58% of 360,000 active | AID 651699, 2012; in the data active = inhibition above about 36%
# A1 inh: caspase 3/7 activation in MEF A1-2A-BIM cells, primary screen, A1 inhibitor project, cell-based, luminescence, HTS; Caspase-Glo 3/7 luminescence, 3 h; percent of clofoctol response, vehicle zero; caspase activation, % (concentration not given with the values); AID 2462, 2010; 0.066% of 330,000 active;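 active = over half of replicate activation scores above 10%, or exactly half above 10 with the replicate mean above 10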
# dFosB act-2: activators of mouse delta FosB DNA binding, confirmation, biochemical, fluorescence polarization, TAMRA-CDK5 oligo, cherry-picked samples; shares compounds with dFosB act-1; purified delta FosB; normalised: neutral wells 0, positive control 100; activation, % at 24.9 µM; 2,400 tested, under 10 active;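 active = highest replicate activation at or above 34% and every replicate reaching that threshold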;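 also: higher polarization means more probe DNA bound by delta FosB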
# Starred values were filed as active, the others as inactive; i = inactive; ? = inconclusive; nt = not tested or not shown.
SMILES,INS-1E GSIS act,dFosB act-1,Vif inh,Neddylation inh,A1 inh,dFosB act-2
NS(=O)(=O)c1cccc(NC(=O)c2cc(=O)c3ccccc3o2)c1,5,19*,-8,-28,0,-2
COc1ccc2c3c(n(C)c2c1)[C@H](CO)NCC31CCN(C(=O)c2ccccc2)CC1,21,nt,nt,nt,nt,nt
CCOC(=O)c1c(NC(=O)COC(=O)Cn2c(C)nc3ccccc32)sc2c1CCCC2,9,39*,-18,-9,0,-9
CC(C)C(=O)Nc1ccc2c(c1)C(=O)N(C)[C@@H]1CC[C@H](CC(=O)NCc3ccccc3)O[C@H]1CO2,10,nt,nt,nt,nt,nt
Cc1ccc(NC(=O)Cn2nnc(C(=O)Nc3ccc(F)c(Cl)c3)c2N)cc1,34,?,-2,8,-2,nt
O=C(CSc1ccc(-c2ccc3c(c2)OCO3)nn1)Nc1nccs1,-8,36*,16,5,-1,-4
CCC(=O)N(C)C[C@H]1Oc2ncc(C#CCC(C)C)cc2C(=O)N([C@@H](C)CO)C[C@@H]1C,-8,nt,nt,nt,nt,nt
Cc1ccccc1NC(=O)CSc1nc(N)c(C#N)c(-c2cccs2)c1C#N,-34,61*,-6,i,0,3
CCN(CC)CCNC(=S)Nc1ccc2nc(N3CCN(C)CC3)cc(C)c2c1,33,24*,-6,15,0,0
CC(=O)c1cccc(NC(=O)CC2S/C(=N/N=C/c3cccs3)NC2=O)c1 (stereo not drawn),15,40*,nt,-9,1,-6
O=C(CSc1n[nH]c(-c2ccc(S(=O)(=O)N3CCCCC3)cc2)n1)Nc1nccs1,nt,64*,-3,nt,1,5
Cc1cc2c(cc1C)C(c1cc(Br)ccc1F)CC(=O)N2 (stereo not drawn),nt,22*,7,4,0,2
Cc1ccc(/C=C/c2nnc(-c3ccccc3)o2)cc1,nt,-6,5,-5,-5,nt
Cc1ccc2c(c1)/C(=N/OS(=O)(=O)c1ccccc1)CCS2,nt,-3,?,-7,0,nt
CCN(CC)CCN1C(=O)c2cccc3cc(N)cc(c23)C1=O,10,24*,25,-24,0,-4
COc1ccc(COCC(O)CN2CCC(CN3C(=O)c4cccc5cccc(c45)C3=O)CC2)cc1OC (stereo not drawn),5,28*,-3,4,0,5
CCN(CC)S(=O)(=O)c1ccc(-c2nnc(SCC(=O)Nc3ccc4c(c3)OCO4)o2)cc1,-3,31*,7,6,-1,-2
C[C@@H]1CN([C@@H](C)CO)C(=O)c2cc(-c3ccc(F)cc3)cnc2O[C@@H]1CN(C)C(=O)c1ccncc1,5,nt,nt,nt,nt,nt
CC(C)NC(=O)N1[C@@H](CO)[C@@H]2c3ccccc3N(C(=O)Nc3ccccc3)C[C@@H]21,12,nt,nt,nt,nt,nt
CC(C)CCNc1nc(N)c([N+](=O)[O-])c(NCCO)n1,47,-6,14,-6,0,nt
O=S(=O)(Nc1nc2ccccc2nc1NCC1CCCO1)c1cccs1 (stereo not drawn),nt,-9,0,13,0,nt
COc1cccc(-c2sc3ccc(OC)cc3c2-c2ccc(OCCN3CCOCC3)cc2)c1,nt,-4,4,-70,0,nt
O=C(Nc1cccc(NC(=O)c2ccc(Br)o2)n1)c1ccc(Br)o1,27,34*,1,1,-1,1
O=S(=O)(c1ccc(Cl)cc1)N1CCc2ccccc21,-17,18*,-1,-25,1,-11
Cc1c(C(=O)OC/C(O)=C(\C#N)c2nc3ccccc3[nH]2)oc2ccccc12,16,45*,1,15,0,-9
C[C@H](CO)N1C[C@H](C)[C@@H](CN(C)S(=O)(=O)c2ccc(F)cc2)OCCCC[C@H](C)Oc2ccc(NC(=O)c3ccncc3)cc2C1=O,-6,nt,nt,nt,nt,nt
COC(=O)c1ccc(NC(=O)Cn2cnc3c(nnn3-c3cccc(OC)c3)c2=O)cc1,0,37*,nt,7,0,0
O=C(N[C@@H]1CC[C@@H](CC(=O)N2CCOCC2)O[C@@H]1CO)c1ccccn1,9,nt,nt,nt,nt,nt
O=C(CCn1c(=O)c2cccn2c2cccnc21)NCc1cccc(Cl)c1,2,21*,1,-54,0,0
